Screens: PubChem BioAssay, several laboratories
Mtb FBA inh: Mtb FBA enzyme inhibitors, primary screen, biochemical, fluorescence, strain H37Rv; Fructose-bisphosphate aldolase (Mycobacterium tuberculosis (strain ATCC 25618 / H37Rv)), …; purified M. tuberculosis FBA, fluorescence read-out; inhibition, % at 1 µM; hit rate 2.3% among 360,000; in the data active = inhibition above about 27%;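 note: 0% = vehicle and 100% = reference inhibitor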
Mtb betalactam: beta-lactam sensitization of Mtb H37Rv, H37Rv; AID 434955, 2010; hit rate 0.27% among 330,000; inhibition, % at 25 µM; M. tuberculosis H37Rv growth with meropenem, percent inhibition; call rule not given here;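 note: growth measured after seven days incubation then overnight dye step; 0% = bacteria only wells and 100% = bacteria with antibiotic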
Mtb UGM inh: M. tuberculosis UGM enzyme inhibitors, primary screen, biochemical, fluorescence polarization, single point; inhibition, % at 10 µM; hit rate 0.06% among 320,000; AID 504406, 2011; purified UGM, fluorescence polarization probe displacement; UDP-galactopyranose mutase (Mycobacterium tuberculosis (strain ATCC 25618 / H37Rv)), …; in the data active = inhibition above about 10%, passing the limit was not always enough
Target sequence (P9WIQ1 whole entry, looked up): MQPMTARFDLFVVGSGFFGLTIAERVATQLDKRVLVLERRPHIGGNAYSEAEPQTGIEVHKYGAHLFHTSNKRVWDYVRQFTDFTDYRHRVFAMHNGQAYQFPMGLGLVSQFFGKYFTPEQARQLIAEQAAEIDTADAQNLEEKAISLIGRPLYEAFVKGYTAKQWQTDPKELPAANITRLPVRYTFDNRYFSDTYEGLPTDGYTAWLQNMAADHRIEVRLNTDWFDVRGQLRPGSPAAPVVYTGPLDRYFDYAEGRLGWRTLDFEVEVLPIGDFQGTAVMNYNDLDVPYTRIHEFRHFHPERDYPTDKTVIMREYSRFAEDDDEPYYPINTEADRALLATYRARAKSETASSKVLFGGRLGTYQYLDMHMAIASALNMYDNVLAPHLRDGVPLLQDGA
Rv3671c protease: Rv3671c serine protease inhibitors, primary screen, biochemical, fluorescence polarization, M. tuberculosis H37Rv | inhibition, % at 5.96 µM | P9WHR9 | hit rate 0.048% among 320,000; in the data active = inhibition above about 38%;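 note: extracellular domain of Rv3671c used as enzyme; 0% = enzyme with DMSO and 100% = no enzyme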
GDH-TPI counter: GDH-TPI coupling enzyme inhibitors, primary screen, artefact control for M. tuberculosis FBA inhibitor project, biochemical, absorbance, full deck; GDH-TPI coupled enzyme counterscreen, NADH absorbance; inhibition, % at 4.8 µM; hit rate 1.2% among 360,000; AID 588335, 2011; in the data active = inhibition above about 30%;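 note: 0% = DMSO wells and 100% = wells lacking the enzyme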
RecA intein inh: Mtb RecA intein splicing inhibitors, primary screen, biochemical, fluorescence, HTS; hit rate 0.75% among 290,000; Protein RecA (Mycobacterium tuberculosis (strain ATCC 25618 / H37Rv)), P9WHJ3; cell-free RecA intein splicing; inhibition, % (no concentration beside the values); AID 2221, 2009; in the data active = inhibition above about 30%;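 note: 0% = vehicle wells and 100% = reference inhibitor control wells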
The depositor's hits bear a star. A selection: hits, their analogues and other compounds. The true share with any hit is near 4%.

What do the screens show for `O=C(OCC(=O)N1CCN(C(=O)c2ccco2)CC1)c1ccccc1NCCO`?
Mtb FBA inh: 123.7*; Mtb betalactam: -12.0; Mtb UGM inh: -2.3; Rv3671c protease: -2.6; GDH-TPI counter: 7.6; RecA intein inh: -13.5

Results for O=C(c1cc(-c2ccc(Cl)cc2)n[nH]1)N1CCc2ccccc2C1 ?
Mtb FBA inh: -0.7; Mtb betalactam: 5.7; Mtb UGM inh: 0.2; Rv3671c protease: -6.9; GDH-TPI counter: -1.7; RecA intein inh: -0.1

How did CCCc1cc(=O)oc2c3c(cc(OCC(=O)N4CCC[C@H]4C(=O)O)c12)OC(C)(C)CC3 do in these assays?
Mtb FBA inh: active; Mtb betalactam: -7.7; Mtb UGM inh: -2.1; Rv3671c protease: -10.6; GDH-TPI counter: 25.5; RecA intein inh: -1.8

What do the screens show for `CC1=N/C(=C\c2ccc([N+](=O)[O-])cc2)C(=O)N1c1ccc(Br)c(C)c1`?
Mtb FBA inh: -3.4; Mtb betalactam: -0.4; Mtb UGM inh: -1.0; Rv3671c protease: -3.8; GDH-TPI counter: 38.9*; RecA intein inh: -1.9

What do the screens show for `CC(=O)Cc1nsc(NC(=O)c2ccc(-c3ccccc3Cl)o2)n1`?
Mtb FBA inh: 3.9; Mtb betalactam: inconclusive; Mtb UGM inh: 0.6; Rv3671c protease: -17.6; GDH-TPI counter: 32.7*; RecA intein inh: 1.4

What do the screens show for `COc1ccc(CNC(=O)c2ccc(=O)oc2)cc1OC`?
Mtb FBA inh: 0.6; Mtb betalactam: -8.5; Mtb UGM inh: -2.4; Rv3671c protease: 9.0; GDH-TPI counter: 59.6*; RecA intein inh: -0.6

How did COc1cccc(-c2c(NC(=O)c3ccco3)oc3ccccc3c2=O)c1 do in these assays?
Mtb FBA inh: 0.3; Mtb betalactam: -2.2; Mtb UGM inh: 2.6; Rv3671c protease: -1.0; GDH-TPI counter: 24.3; RecA intein inh: -2.5

What do the screens show for `Cc1ccc(NC(=O)COc2cccc(/C=C3\SC(=S)N(CCC(=O)O)C3=O)c2)cc1Cl`?
Mtb FBA inh: 2.4; Mtb betalactam: 6.8; Mtb UGM inh: 0.4; Rv3671c protease: -18.7; GDH-TPI counter: 4.2; RecA intein inh: 30.6*

Results for CO/C(N)=C(\C#N)N=Cc1ccccc1Cl ?
Mtb FBA inh: 5.3; Mtb betalactam: -5.9; Mtb UGM inh: 3.2; Rv3671c protease: 2.6; GDH-TPI counter: 4.2; RecA intein inh: 2.2

What do the screens show for `CCN(CC)c1ccc(/C=N/n2nnnc2N)c(O)c1`?
Mtb FBA inh: 1.1; Mtb betalactam: -3.4; Mtb UGM inh: 1.1; Rv3671c protease: 6.9; GDH-TPI counter: 37.8*; RecA intein inh: -38.2

How did CC(C)(C)CC(=O)Nc1cccc(-c2cn3cccnc3n2)c1 do in these assays?
Mtb FBA inh: active; Mtb betalactam: -6.8; Mtb UGM inh: -2.4; Rv3671c protease: -3.9; GDH-TPI counter: 6.8; RecA intein inh: -0.5

Results for CCOc1ccc(/C=C(\C)C(=O)c2c(C)cc(C)[nH]c2=O)cc1 ?
Mtb FBA inh: -2.6; Mtb betalactam: -1.9; Mtb UGM inh: 1.9; Rv3671c protease: -0.9; GDH-TPI counter: 45.7*; RecA intein inh: -3.3

How did CC(C)OC(=O)C1C2C=CC3(CN(Cc4cccs4)C(=O)C13)O2 (stereo unspecified) do in these assays?
Mtb FBA inh: 122.7*; Mtb betalactam: -8.0; Mtb UGM inh: 0.6; Rv3671c protease: 0.6; GDH-TPI counter: -4.3; RecA intein inh: 0.1

How did O=C(O)c1ccc(/C=N/NC(=O)c2cc3ccccc3cc2O)cc1 do in these assays?
Mtb FBA inh: -7.8; Mtb betalactam: 2.5; Mtb UGM inh: 0.8; Rv3671c protease: 11.6; GDH-TPI counter: 40.6*

How did O=C(COC(=O)c1ccc(Br)c(S(=O)(=O)N2CCOCC2)c1)NCCc1ccccc1 do in these assays?
Mtb FBA inh: 1.6; Mtb betalactam: -0.2; Mtb UGM inh: 5.9; Rv3671c protease: 1.9; GDH-TPI counter: 1.8

Results for CCn1nc(C)c(C2C(C#N)=C(N)Oc3n[nH]c(C)c32)c1C (stereo unspecified) ?
Mtb FBA inh: 1.4; Mtb betalactam: 2.3; Mtb UGM inh: -2.3; Rv3671c protease: -0.5; GDH-TPI counter: 4.0; RecA intein inh: 41.6*

What do the screens show for `CCCNC(=O)c1ccc(C)c(NC(=O)C2=C(C)OCCS2)c1`?
Mtb FBA inh: 0.1; Mtb betalactam: -9.3; Mtb UGM inh: -0.7; Rv3671c protease: 2.1; GDH-TPI counter: -6.0; RecA intein inh: -1.9

What do the screens show for `COc1cc(OC)cc(C(=O)Nc2ccc(-c3nc4ccccc4o3)cc2)c1`?
Mtb FBA inh: 1.3; Mtb betalactam: 14.5; Mtb UGM inh: 2.4; Rv3671c protease: -13.8; GDH-TPI counter: 1.7; RecA intein inh: 1.8

What do the screens show for `Cc1ccc(C(=O)N(C)CC(=O)Nc2cccc(C)c2C)o1`?
Mtb FBA inh: 3.7; Mtb betalactam: -0.7; Mtb UGM inh: -0.2; Rv3671c protease: -1.5; GDH-TPI counter: 2.5; RecA intein inh: -1.6

How did COC(=O)Cn1c(=NC(=O)c2ccc(OC)cc2)sc2cc(OC)ccc21 do in these assays?
Mtb FBA inh: 10.8; Mtb betalactam: -0.6; Mtb UGM inh: 1.2; Rv3671c protease: -12.2; GDH-TPI counter: 36.1*; RecA intein inh: -3.0

How did CC(=O)Nc1ccc(-c2ccnc3c2CC(C)(C(=O)Nc2ccc(Cl)c(C(F)(F)F)c2)O3)cc1 (stereo unspecified) do in these assays?
Mtb FBA inh: 2.5; GDH-TPI counter: 13.3

How did Nn1cnnc1N/N=C/c1ccc(F)cc1 do in these assays?
Mtb FBA inh: -5.2; Mtb betalactam: 52.6; Mtb UGM inh: -1.1; Rv3671c protease: -23.1; GDH-TPI counter: 8.6; RecA intein inh: -0.3

Results for O=[N+]([O-])c1cc(O)c(O)c([N+](=O)[O-])c1 ?
Mtb FBA inh: -8.3; Mtb betalactam: 0.0; Mtb UGM inh: 7.6; Rv3671c protease: 12.4; GDH-TPI counter: 9.8

How did O=C(NCC(F)(F)F)[C@H]1O[C@@H](n2ccc(=O)[nH]c2=O)[C@H](O)[C@@H]1O do in these assays?
Mtb FBA inh: 1.0

What do the screens show for `CCCc1cc(=O)oc2c(C)c(OCC(=O)NC3CC(C)(C)NC(C)(C)C3)ccc12`?
Mtb FBA inh: 18.5; Mtb betalactam: -3.0; Mtb UGM inh: -2.0; Rv3671c protease: -6.7; GDH-TPI counter: 10.3; RecA intein inh: -0.5

Results for COC(=O)C(Cc1c[nH]c2ccccc12)NC(=O)c1cccc(S(=O)(=O)N2CCCCC2)c1 (stereo unspecified) ?
Mtb FBA inh: -2.6; Mtb betalactam: -1.0; Mtb UGM inh: 0.5; Rv3671c protease: -3.5; GDH-TPI counter: -1.8

What do the screens show for `COc1ccc(N(CN2C(=O)C3CCCCC3C2=O)C(=O)c2ccco2)cc1` (stereo unspecified)?
Mtb FBA inh: 1.1; Mtb betalactam: -0.3; Mtb UGM inh: -0.7; Rv3671c protease: 0.5; GDH-TPI counter: -1.5; RecA intein inh: 0.8

Results for N#Cc1nc(-c2ccccc2)oc1NCC1CCCO1 (stereo unspecified) ?
Mtb FBA inh: 171.0*; Mtb betalactam: 4.2; Mtb UGM inh: 0.0; Rv3671c protease: -1.7; GDH-TPI counter: 6.5; RecA intein inh: 0.0

Results for CCCS(=O)(=O)NC(=O)C1(C)CCN(C(=O)c2cc(C(C)(C)C)nn2C)C1 (stereo unspecified) ?
Mtb FBA inh: 3.1; GDH-TPI counter: 11.5

What do the screens show for `Cc1cc(C)c(C)c(S(=O)(=O)N2CCC(C(=O)NCCCN3CCOCC3)CC2)c1C`?
Mtb FBA inh: 1.5; Mtb betalactam: -3.5; Mtb UGM inh: -0.7; Rv3671c protease: 0.3; GDH-TPI counter: -0.7
